# In all, about 120,000 compounds went through this assay and about 5,300 (4.4%) were called active. Another 22% or so got no clear call; they are omitted. The list comes from a sample in which actives are over-represented; it also holds similar structures and randomly drawn compounds. A call without a number means that no potency is given here. A number with no mark means an inactive call. Calls come from the whole dose curve; as a rule, active = well fitted inhibition curve with a large enough effect; inconclusive = small, poorly fitted or top-dose-only effect; inactive = no such curve, though single readings can be large or run the other way.
# Assay: qHTS Primary assay for Inhibitors of Plasmodium falciparum Dd2 growth in vitro; note: nearly all actives have a fitted effect of over 65% in size
# Conditions: P. falciparum Dd2 growth, SYBR Green, 72 h; series mostly up to 28.9 µM
# In short: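 Readout: SYBR Green fluorescence, 485 nm excitation, 535 nm emission, after ~16 h lysis at 37C. Before that, Dd2-infected red cells (2.5% hematocrit) grew 72 h with compound, 29 uM top final concentration.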
# Potency is the fitted concentration of half-maximal effect.
SMILES,Potency,"activity, negative = inhibition"
CCN1c2cc(C(=O)Nc3ccc(F)c(C)c3)ccc2C(=O)N2CCCCC21 (configuration not stated),inactive,–
C[S+](=O)([O-])c1ccc(CC(=O)N2CC(CNC(=O)C3CC3)C3(C2)CN(c2ccccc2)C3)cc1 (configuration not stated),inactive,–
Cc1ccccc1-c1ccc(C(=O)NCCCn2ccnc2C(C)C)cn1,inactive,–
COc1ccc(NC(=O)c2ccc3c(c2)N(S(C)(=O)=O)CC3)cc1OC,inactive,–
O=C(Nc1cccnc1)N[C@@H]1C[C@H](CO)[C@@H](O)[C@H]1O,inactive,–
Cc1nn(-c2ccc(C(C)C)cc2)c(C)c1[C@@H]1C=C[C@@H](NC(=O)CC2(CC(=O)O)CCCC2)C1,inactive,–
COCc1cc(C[C@@H]2CC[C@H](O)[C@@H](CN(CC3CCCCC3)CC3CCCCC3)O2)no1,3.16 µM (active),–
COC[C@@H]1CN(C(=O)Cc2ccc(OC)cc2)C[C@H]1C(N)=O,inactive,–
Oc1ccc(-c2nc(C3CC3)nc3c2CN(Cc2ccc(F)cc2)CC3)cc1,5.62 µM (active),–
COc1ccc(C(=O)Nc2ccc(-c3noc([C@@H]4CCCN4Cc4ccc(S(C)(=O)=O)cc4)n3)cn2)cc1,inactive,–
COc1ccc(CN2CC[C@@H]3CN(S(C)(=O)=O)[C@@H]3C2)c(OC)c1,inactive,–
Cc1cc(C)cc(C(=O)Nc2ccc3c(N4CCCC4)ncnc3c2)c1,0.708 µM (active),–
Cc1ccc(-c2nc(C(=O)N3CCN(c4ccccn4)CC3)no2)cc1,inactive,–
CCc1cc(=O)n(CC(=O)Nc2cccc(C(C)=O)c2)c(-c2ccccc2)n1,inactive,–
Cc1cccc(C(=O)NCCC2CCN(C(=O)Nc3ccc(F)cc3F)CC2)c1,inactive,–
COc1ccccc1Oc1ncccc1CNC(=O)c1ccc2n[nH]nc2c1,inactive,–
O=C(O)c1c(CNCc2cccc(F)c2)c2ccccc2n1Cc1ccccc1,inactive,–
c1ncc(CN2CCn3c(nnc3C3CCCNC3)C2)s1 (configuration not stated),inactive,–
COCc1cc(C[C@@H]2CC[C@H](O)[C@@H](CN(C)C)O2)no1,–,-8.69% [at 44.1 µM]
Cc1ccccc1CCNC(=O)C1CCN(c2nc3ccccc3nc2C(F)(F)F)CC1,inactive,–
COc1ccc2[nH]c(=O)c(CCC(=O)NCC(N)=O)cc2c1,inactive,–
COc1ccc(Cl)cc1NC(=O)CSc1nc2ccccc2c2nc(-c3ccccc3)nn12,inactive,–
CN1CCOC(CNc2ncc(C(C)(C)C(=O)O)c(N3CCOCC3)n2)C1 (configuration not stated),inactive,–
CC(=O)c1c(C)nn(CC(=O)N2C[C@H](O)[C@@H](N3CCC(O)CC3)C2)c1C,inactive,–
CC1=C[C@@H](CNS(C)(=O)=O)[C@H](C(C)C)C[C@H]1Cc1nc2ccccc2[nH]1,inactive,–

SMILES,Potency,"activity, negative = inhibition"
COc1ccc(C(=O)Nc2ccc3nc(N4CCCCC4)cc(C)c3c2)cc1OC,3.16 µM (active),–
COc1ccc(-c2nc(Cn3c(=O)cc(C)c4c(C)nn(-c5ccccc5)c43)c(C)o2)c(OC)c1,inactive,–
O=C(COc1ccccc1)N[C@H]1[C@H](O)[C@H](O)C[C@@H]1c1ccc(C(F)(F)F)cc1,inactive,–
Oc1ccccc1CN1CCC(O)(c2csc(CN3CCN(c4ccccn4)CC3)n2)CC1,7.94 µM (active),–
c1ccc(CN2CCNc3cc(NCc4cccnc4)ncc3C2)cc1,inactive,–
COc1ccc(C(=O)N2CCCCCCNC(=O)CC2)cn1,inactive,–
O=C(COc1ccccc1)NCc1ccc2c(c1)CCN2C(=O)c1ccc(F)cc1,inactive,–
Cc1c(NS(=O)(=O)c2ccc(Cl)cc2)c(=O)n(-c2ccccc2)n1C,inactive,–
C[S+](=O)([O-])N1CC2ON=C(C(=O)O)C2C1 (configuration not stated),inactive,–
O=c1c2ccccc2n(Cc2cccc(Cl)c2)c(=O)n1Cc1ccccc1,inactive,–
O=C(Cc1cccc(F)c1)N1CCCC(Cc2nncn2-c2ccccc2)C1 (configuration not stated),inactive,–
Cc1ccc2c(C)c(C(=O)N3CCCn4cncc4C3)oc2c1,inactive,–
COc1ccccc1CNC(=O)c1cc2c(s1)CCN(C(=O)c1ccccc1)C2,inactive,–
OC1CC([C@@H](Cc2ccccn2)NC2CCC3(CCNCC3)CC2)C1 (some centres not stated),inactive,–
Cc1ccccc1NC(=O)CCOc1ccccc1,inactive,–
O=C(c1cc(F)ccc1F)N1CCCCCC1c1nnc(-c2ccccc2)o1 (configuration not stated),inactive,–
CCCC(c1cccs1)n1cc(-c2cncnc2)nn1 (configuration not stated),inactive,–
CC1=C[C@@H](CNC2CCN(C)CC2)[C@H](C(C)C)C[C@H]1Cc1nc2ccccc2[nH]1,7.08 µM (active),–
CC(=O)N1CCN(Cc2ccc(C(F)(F)F)c(F)c2)CC(O)C1 (configuration not stated),inactive,–
CC(C)c1noc(-c2cn(C3CCN(C(=O)COc4ccccc4)C3)nn2)n1 (configuration not stated),inactive,–
Cc1ccc(CN2C(=O)[C@@H]3C[C@@H](O)CN3C3(CN(Cc4ccncc4)C3)C2=O)o1,inactive,–
O=C(c1nc(-c2cccnc2)c2cnccn12)N1CCN(c2ncccn2)CC1,inactive,–
CC(C)c1nc(CNC(=O)c2ccc(N(C)C)nc2)no1,inactive,–
O=C(NC1CCCC1)N1CCC(c2noc(-c3ccccc3)n2)C1 (configuration not stated),–,13.8% [at 5.79 µM]
CCOC(=O)CCNC(=O)N1CC[C@H]2C(=O)NCCCCCCN(Cc3ccncc3)[C@@H]2C1,inactive,–

SMILES,Potency,"activity, negative = inhibition"
CC1CCCN(c2cc3c(cc2F)c(=O)c(S(=O)(=O)c2cccc(Cl)c2)cn3Cc2ccccc2)C1 (configuration not stated),inactive,–
COc1ccc(O[C@H]2COCCN(S(=O)(=O)c3c(C)noc3C)C2)cc1,–,-24.8% [at 44.1 µM]
Cc1cc(C)cc(-n2ccnc2SCC(=O)Nc2nc3ccccc3s2)c1,inactive,–
COc1ccccc1CNC(=O)CCn1c(=O)c2ccccc2n(CC(=O)Nc2cccc(Cl)c2)c1=O,inactive,–
Cc1ccccc1NC(=O)c1cc2cn(C(C)C)cc2s1,8.91 µM (active),–
OC[C@@H]1CN(Cc2cccnc2)C[C@H]1c1ccncc1,inactive,–
CN(CCc1cn[nH]c1)c1ccc(-c2nc(-c3ccccc3F)no2)cn1,inactive,–
COc1ccc(NC(=O)c2ccc3nc(C(C)C)oc3c2)cc1OC,inactive,–
CC(C)c1nc2c(c(-c3ccc(O)cc3)n1)CN(C(=O)Nc1ccccc1)CC2,inactive,–
Cn1cc(-c2ccccc2)cc1C(=O)NCc1ccc(N2CCOCC2)cc1,inactive,–
N#Cc1cccc(CN2CCC(C3=NC(O)c4cc(F)ccc4N3)CC2)c1 (configuration not stated),inactive,–
Cc1cc(N2CCC(NC(=O)c3ccc(N(C)C)cc3)C2=O)ccc1F (configuration not stated),inactive,–
Cc1ccc(Cl)cc1N(C)C(=O)C1CCCN(c2ncnc3onc(-c4ccc(F)cc4)c23)C1 (configuration not stated),8.91 µM (active),–
Cc1ccc(CNC(=O)N2CCCOCCNC(=O)[C@@H]3CCC[C@@H]32)cc1,inactive,–
COc1ccc(CCC(=O)NCc2ccc3c(c2)CCN3C(=O)c2ccc(F)cc2)cc1,4.47 µM (active),–
Cc1ccc(CN2CCc3nc(N4CCN(C)CC4)ncc3C2)cc1,inactive,–
CCOc1ccc(C2C(C(=O)Nc3ccc(Cl)cc3)=C(C)Nc3nc(C(F)(F)F)nn32)cc1 (configuration not stated),2.82 µM (active),–
COc1ccc(OC)c(S(=O)(=O)N2CCCCCCNC(=O)CC2c2ccccc2)c1 (configuration not stated),inactive,–
O=C(CCc1ccccc1)N1CCCCCC1c1nc(-c2ccccc2)no1 (configuration not stated),inactive,–
CC(=O)NC[C@@H]1C=C(C)[C@H](CC(=O)N2CCCC2)C[C@H]1C(C)C,inactive,–
COc1cccc(C2Cn3nnc(-c4nc(-c5ccccc5F)no4)c3CO2)c1 (configuration not stated),inactive,–
Cc1nn2c(c1-c1ccccc1Oc1ccccc1)N(C(=O)C(C)C)CCC2,10 µM (active),–
COc1ccc(N2CCN(CCCNC(=O)C3(CCO)CC34CCOCC4)CC2)cc1 (configuration not stated),inactive,–
CCN(CC)c1ccc(NC(=O)CN2CCN(CC(=O)Nc3ccc(Cl)cc3)CC2)cc1,8.91 µM (active),–
COC(=O)c1cnn(-c2ccc(C(=O)Nc3ccc(OC(F)(F)F)cc3)cc2)c1N,1.58 µM (active),–

SMILES,Potency,"activity, negative = inhibition"
COc1ccccc1-c1cc(-c2cn[nH]c2)c2cncn2c1,12.6 µM (active),–
CCCNC(=O)c1ccc2c(c1)ncn2-c1ccc(C)cc1C,11.2 µM (active),–
COc1cccc(-c2ccnc3nc(-c4ccccc4OC)nn23)c1,inactive,–
CCS(=O)(=O)N1CCCN(C(=O)C2CC2)C(c2ccccc2)CC(=O)NCC1 (configuration not stated),inactive,–
CC1(C)[C@H](Cc2cc(CCO)on2)C[C@@H]1NCC1CC1,–,-27.4% [at 44.1 µM]
COC(=O)CNC(=O)N1CCOC(c2ccc(Cl)c(Cl)c2)C1 (configuration not stated),inactive,–
CC(C)(C)C(=O)N1CC[C@@H](CC(=O)O)[C@@H](CCN2CCN(c3cccc(C(F)(F)F)c3)CC2)C1,inactive,–
COc1ccccc1CN1CCC(CNC(=O)c2cnn(-c3ccccc3Cl)c2C2CCN(C(=O)OC(C)(C)C)CC2)CC1,2.51 µM (active),–
O=C1Cc2c(-c3ccc(CO)cc3)n[nH]c2CN1CC1CCOCC1,inactive,–
COc1ccc([C@@H]2CN(C(=O)c3c(C)noc3C)[C@@H]3C4CCN(CC4)[C@@H]32)cc1,inactive,–
O=C(c1ccc(C(F)(F)F)cc1)N1CCC([C@@H]2CNC[C@H]2CO)CC1,inactive,–
CC(C)c1csc(CN2CCN(c3ncccc3C#N)CC2)n1,inactive,–
CCc1nc2c(c(-c3ccc(Cl)cc3)n1)CN(CCC(C)C)CC2,7.94 µM (active),–
COc1ccc2[nH]c3c(c2c1)CCN(C)C31CCN(C(=O)c2ccoc2)CC1,inactive,–
O=C(O)CCC(=O)N1Cc2[nH]cnc2C[C@H]1c1nc(-c2ccc3ccccc3c2)no1,inactive,–
Fc1ccc(NC2CCCN(Cc3ccc(C#Cc4cncnc4)cc3)C2)cc1F (configuration not stated),inactive,–
CN1CCCN(S(=O)(=O)c2cccs2)c2ccccc21,inactive,–
COc1ccccc1C(=O)N1CCCC(n2cc(-c3nc(-c4ccccc4)no3)nn2)C1 (configuration not stated),inactive,–
CCOC(=O)c1[nH]c(C)c(CCC(=O)N2CCN(c3ccccc3)CC2)c1C,3.98 µM (active),–
C=C(C)CN(CC)C(=O)c1c(C)oc2c1CN(Cc1cccc(F)c1)CC2,8.91 µM (active),–
COc1ccccc1CCC(=O)N1CCC[C@H]1c1nc(-c2ccccc2)no1,inactive,–
Cc1ccsc1-c1[nH]nc2ncc(-c3ccccc3O)nc12,inactive,–

# Source: PubChem BioAssay AID1347417 (National Center for Advancing Translational Sciences (NCATS), 2020)
